Compound activity (PubChem BioAssay)
Only some compounds are listed: those with a hit (about 0.84% of all), similar ones and a draw of the others.
SRC3 TRFRET art – TR-FRET detection interference compounds, artefact control for PPARgamma SRC-3 recruitment agonists, biochemical, TR-FRET ratio. AID 1048, 2008. 0.39% of 99,000 active. TR-FRET ratio at 8 µM. TR-FRET artefact counter-screen, PPARgamma/SRC-3 format; active compounds read high
TR-FRET SRC-2 ct – TR-FRET signal artefacts, primary screen, artefact control for PPARgamma SRC-2 agonist project, biochemical. TR-FRET artefact counter-screen; active compounds read high. TR-FRET ratio at 8 µM. 0.4% of 200,000 active
SRC1 TRFRET art – TR-FRET detection interference compounds, primary screen, artefact control for PPARgamma SRC-1 recruitment agonists, biochemical, TR-FRET emission ratio. 0.34% of 99,000 active. TR-FRET ratio at 8 µM. TR-FRET detection artefact counter-screen; active compounds read high; in the data active = TR-FRET ratio above about 2300
PPARg SRC2 recr – agonists of PPARg-SRC-2 recruitment, primary screen, biochemical, HTS; Peroxisome proliferator-activated receptor gamma (Homo sapiens), P37231; PPARgamma LBD-SRC-2 recruitment; activation, % at 8 µM; 0.34% of 200,000 active; AID 1032, 2008; in the data active = activation above about 22%;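 also: 0% = vehicle and 100% = reference agonist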
Target sequence (P37231 whole entry, looked up, the tested form may be a part): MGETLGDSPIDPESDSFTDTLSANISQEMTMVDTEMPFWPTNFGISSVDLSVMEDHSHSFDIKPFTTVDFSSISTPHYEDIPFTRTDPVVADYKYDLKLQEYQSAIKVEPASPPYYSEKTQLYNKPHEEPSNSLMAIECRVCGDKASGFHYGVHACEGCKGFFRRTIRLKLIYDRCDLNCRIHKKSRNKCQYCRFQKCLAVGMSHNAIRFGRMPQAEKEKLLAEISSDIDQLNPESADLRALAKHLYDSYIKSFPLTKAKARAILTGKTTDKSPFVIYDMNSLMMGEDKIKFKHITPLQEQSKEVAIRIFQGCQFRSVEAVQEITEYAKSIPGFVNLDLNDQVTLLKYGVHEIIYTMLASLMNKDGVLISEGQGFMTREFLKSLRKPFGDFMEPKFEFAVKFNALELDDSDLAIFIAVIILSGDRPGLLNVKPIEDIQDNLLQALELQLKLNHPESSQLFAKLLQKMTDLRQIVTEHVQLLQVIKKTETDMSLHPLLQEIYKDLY
PPARg SRC-3 ag – PPARgamma agonists recruiting SRC-3 coactivator, primary screen, biochemical | Peroxisome proliferator-activated receptor gamma (Homo sapiens), P37231 | biochemical PPARgamma/SRC-3 coactivator recruitment assay | activation, % at 8 µM | 0.26% of 200,000 active; in the data active = activation above about 23%;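 also: 0% = DMSO and 100% = reference agonist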
PPARg SRC1 recr – PPARgamma agonists recruiting SRC-1 coactivator, primary screen, biochemical; PPARgamma-SRC-1 coactivator recruitment biochemical assay; activation, % at 8 µM; Peroxisome proliferator-activated receptor gamma (Homo sapiens), P37231; 0.41% of 200,000 active; AID 631, 2007; in the data active = activation above about 19%;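 also: 0% = DMSO and 100% = reference agonist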
An asterisk follows results filed as active; . = not tested or not shown. Rule as the data show it, unless noted: active = TR-FRET ratio above about 2000; inactive = the rest.

SMILES	SRC3 TRFRET art	TR-FRET SRC-2 ct	SRC1 TRFRET art	PPARg SRC2 recr	PPARg SRC-3 ag	PPARg SRC1 recr
CC(C)CCNC(=O)C(CC(C)C)N(Cc1ccc2c(c1)OCO2)C(=O)c1snc(C(N)=O)c1N (stereo not drawn)	1436	1530	1600	-1	0	-1
CS(=O)(=O)c1nc(-c2ccccc2)cc(-c2ccccc2)c1C#N	.	1773	.	-2	-2	6
Cc1ccc(NC(=O)c2sc3nc(C)nc(N4CCN(c5ccccn5)CC4)c3c2C)c(C)c1	2659*	2163*	3496*	-3	-2	4
Cc1ccc2ccc(C3C(=O)c4ccccc4C3=O)nc2c1	.	1452	.	-12	3	-3
COC(=O)C1=C(C)NC(=O)CC1c1cc2c(cc1Br)OCO2 (stereo not drawn)	2175*	1470	1895	-3	6	-1
CCc1ccc2nc3c(c(C(=O)O)c2c1)CCC3	.	1632	.	9	9	1
Cc1cccc(CSc2nc3c(c(-c4cccs4)c2C#N)CN(C)CC3)c1	1672	1415	1666	1	-4	-1
Cc1c(NS(=O)(=O)c2ccc3c(c2)OCCO3)cccc1-c1nc2cccnc2s1	.	1991*	.	-3	3	10
CCOC(=O)Nc1cccc(NC(=O)c2ccccc2F)c1	1632	1470	2378*	9	3	9
NNc1nc2c(-c3ccc(Cl)cc3)nnn2c2ccccc12	1621	1573	1516	2	6	11
COc1ccc(C2CC(=O)c3c([nH]c(C(=O)OC(C)C)c3C)C2)cc1OC (stereo not drawn)	3447*	1553	1581	-3	32*	-2
Cc1csc(C(C#N)C(=O)c2ccncc2)n1 (stereo not drawn)	1733	2112*	1677	31*	4	11
O=C(/C=C/c1cccc(Br)c1)NCc1ccncc1	1654	1586	2078	-1	-1	8
O=C(CSc1nnc(-c2ccc(F)cc2)c2ccccc12)Nc1ccccc1Cl	2763*	1884	1880	8	-1	2
CCOC(=O)c1sc(=NC(=O)COc2ccc(Cl)cc2)n(C)c1C	1434	1448	1669	5	3	-3
O=C(Nc1ccc(N2CCCCC2)cc1)c1ccccc1	.	1498	.	0	7	19*
COc1ccc2c(c1)[nH]c(=O)c1sc3ccccc3c12	.	1661	.	7	8	15
O=C(COC(=O)CCN1C(=O)c2cccc([N+](=O)[O-])c2C1=O)NCc1ccccc1	1749	1993*	1745	4	1	4
Cc1cc(C)c(S(=O)(=O)NCCn2c(C)cc3ccccc32)c(C)c1	.	2078*	.	-1	21	9
CCn1cc(/C=N\NC(=O)c2csc3ccccc23)c(C)n1	.	1413	.	5	0	0
O=C(Nc1cc(C(F)(F)F)ccc1-n1cnc2ccccc21)c1ccccc1	1678	1722	1858	3	0	5
CCCCn1c(NC(=O)c2ccccc2Cl)c(C#N)c2nc3ccccc3nc21	.	1951	.	22	23	13
CCOC(=O)C1CCN(C(=O)Cc2c(C(=O)O)n(C)c3ccccc23)CC1	.	1539	.	0	3	-3
CCOc1ccc2cc(C#N)c(SCC(=O)NC(C)CC)nc2c1 (stereo not drawn)	.	1580	.	16	0	32*
Cc1cc2cc(CNC(=S)Nc3ccc(OC(F)F)cc3)ccc2n1C	2435*	2063*	2282	11	5	11
SMILES	SRC3 TRFRET art	TR-FRET SRC-2 ct	SRC1 TRFRET art	PPARg SRC2 recr	PPARg SRC-3 ag	PPARg SRC1 recr
NC(N)=Nc1nc(CSCC/C(N)=N/S(N)(=O)=O)cs1	1747	1766	1933	7	6	22*
O=C(CSc1nc(C2CC2)nc2ccccc12)N1c2ccccc2Sc2ccc(C(F)(F)F)cc21	.	1994*	.	-1	3	-1
CC1CCN(S(=O)(=O)c2ccc3c(c2)oc(=O)n3CC(=O)N2c3ccccc3CC2C)CC1 (stereo not drawn)	.	2000*	.	16	9	10
O=C(CCCCCn1c(=S)[nH]c2ccc(N3CCOCC3)cc2c1=O)NCCc1ccccc1	1541	1485	1893	0	4	-3
COC(=O)Sc1nnc(-c2ccc(Br)cc2)o1	.	2802*	.	54*	63*	45*
NC(N)=N/N=C/c1ccc(Br)cc1	1566	1681	1941	-1	5	10
COc1cccc(C2C(C(=O)c3ccco3)=C(O)C(=O)N2CCN(C)C)c1OC (stereo not drawn)	1530	1493	1861	2	0	-5
Cc1cccc(N(C(=O)CCC(=O)Nc2nccs2)C(C(=O)NC(C)(C)C)c2ccc(O)cc2)c1 (stereo not drawn)	1651	1582	1834	3	1	-4
CC(C)CCN1CCN(Cc2cccc(C(F)(F)F)c2)CC1CCO (stereo not drawn)	1882	1647	1668	4	3	2
COc1cnn(-c2ccccc2)c(=O)c1N(C)C	.	1421	.	-5	26*	-4
O=C1C=CCC(/C=C/c2ccccc2)O1 (stereo not drawn)	1559	1608	1738	13	0	-1
Cc1ccc(/C=C2\SC(N)=NC2=O)s1	1453	1747	2150	24*	7	10
Cc1cnc(NC(=O)c2ccncc2)s1	1433	1181	1821	-2	-2	-5
CCCCNC(=S)Nc1ccc(-c2nc3ccc(C)cc3s2)cc1	1753	1744	1999	15	2	3
CCOC(=O)C1CCCN(S(=O)(=O)c2cc(Br)cc3c2N(C(=O)C2CC2)CC3)C1 (stereo not drawn)	1570	1794	2266	6	-1	26*
COC(=O)c1ccccc1NC(=O)c1cn(-c2ccc(C)c(C)c2)c(=O)c2ccccc12	1579	1685	1931	3	9	1
Cc1cc(C)c(S(C)(=O)=O)c(N(C)N)n1	1750	1544	1634	-3	-1	-2
O=C1OCCC1Sc1nnc(-c2ccc(Br)cc2)o1 (stereo not drawn)	.	1523	.	24*	2	3
CCCCN(CC)CCCNC(=O)CC1Nc2ccccc2NC1=O (stereo not drawn)	.	1542	.	22*	13	11
CCCCc1ccc(N2C(=O)[C@@H]3C(CC(N)=O)NC4(C(=O)Nc5ccc(F)cc54)[C@@H]3C2=O)cc1 (stereo partly drawn)	.	1415	.	3	-2	3
COc1ccc(CSc2nnc(Cc3sc(-c4ccccc4)nc3-c3ccccc3)o2)cc1	.	3227*	.	10	17	8
O=S(=O)(c1ccccc1)c1cnn2c(C(F)(F)F)cc(-c3ccccc3)nc12	.	1466	.	3	0	2
COc1ccc(C2(C(F)(F)F)NC(=O)N(C)C(=O)N2C)cc1 (stereo not drawn)	1742	1533	1897	5	-1	3
